# Experimental data: the antibiotic and cytotoxicity screens of Wong et al. (2023)
# The campaign covered roughly 39,000 compounds. About 1,500 (3.8%) were called active. The sample as a whole holds a higher share of actives than the screen did.
# Test system: HSkMC (human skeletal muscle cells)
# Test: cytotoxicity call (relative viability < 0.9)
# Settings: 10 µM
row,Compound,cytotoxicity call
1,Nc1cccc(-n2cc(CCC(=O)NO)nn2)c1,inactive
2,C[C@@H]1CN([C@@H](C)CO)C(=O)c2cccc(NC(=O)CCCCCC(=O)Nc3ccccc3N)c2O[C@H]1CN(C)Cc1ccc(Cl)c(Cl)c1,inactive
3,C[C@@H]1CCCCO[C@H](CN(C)Cc2ccc3c(c2)OCO3)[C@H](C)CN([C@H](C)CO)C(=O)c2cc(NC(=O)Nc3ccc(C(F)(F)F)cc3)ccc2O1,active
4,C[C@H](CO)N1C[C@H](C)[C@H](CN(C)Cc2ccc(-c3ccccc3)cc2)Oc2ccc(NS(=O)(=O)c3ccc(F)cc3)cc2CC1=O,active
5,CC(C)(C)CC(C)(C)c1ccc(O)c(Cc2ccc(Cl)cc2Cl)c1,active
6,C[C@@H]1CCCCO[C@H](CN(C)Cc2ccc(C(F)(F)F)cc2)[C@H](C)CN([C@H](C)CO)C(=O)c2cc(NC(=O)c3ccccc3)ccc2O1,inactive
7,C[C@H]1CN([C@@H](C)CO)C(=O)Cc2cc(NC(=O)Nc3ccc4c(c3)OCO4)ccc2O[C@@H]1CN(C)Cc1ccc(Cl)c(Cl)c1,inactive
8,COc1ccc(-c2ccc3c(c2)O[C@H](CN(C)CC2CCOCC2)[C@@H](C)CN([C@@H](C)CO)S3(=O)=O)cc1,inactive
9,Cc1cc(C(=O)Nc2cccc3c2O[C@@H](CN(C)Cc2ccc(C(=O)O)cc2)[C@@H](C)CN([C@@H](C)CO)C3=O)n(C)n1,inactive
10,c1ccc(CCN2CCNCC2)nc1,inactive
11,C[C@H]1CN([C@@H](C)CO)C(=O)c2cccc(NC(=O)C3CCOCC3)c2O[C@H]1CN(C)S(=O)(=O)c1cn(C)cn1,inactive
12,C[C@H](CO)N1C[C@H](C)[C@@H](CN(C)C(=O)Nc2cccc3ccccc23)Oc2ccc(NC(=O)Nc3cccc4ccccc34)cc2C1=O,inactive
13,Cc1ccc(S(=O)(=O)Nc2cccc3c2O[C@@H](CN(C)Cc2ccc(Oc4ccccc4)cc2)[C@@H](C)CN([C@@H](C)CO)C3=O)cc1,inactive
14,C[C@H](CO)N1C[C@H](C)[C@H](CN(C)Cc2cccc(C(F)(F)F)c2)Oc2ncc(-c3ccccc3)cc2C1=O,inactive
15,C[C@H]1CN([C@@H](C)CO)C(=O)c2cccc(NC(=O)Nc3cccc4ccccc34)c2O[C@@H]1CN(C)S(=O)(=O)c1ccc(Cl)cc1,inactive
16,Cc1cc(CO)c(O)c(CO)c1,inactive
17,O=C1c2ccncc2C(=O)N1CO,inactive
18,COc1ccc(NC(=O)Nc2ccc3c(c2)CC(=O)N([C@H](C)CO)C[C@@H](C)[C@H](CN(C)C(=O)Nc2cccc4ccccc24)O3)cc1,inactive
19,C[C@H](CO)N1C[C@H](C)[C@H](CN(C)C(=O)Nc2ccc(C(F)(F)F)cc2)Oc2c(NC(=O)Nc3cccc4ccccc34)cccc2C1=O,inactive
20,COc1ccc2c3c([nH]c2c1)[C@@H](CO)N(Cc1ccccc1)C[C@]13CCN(CC1)C(=O)Nc1cccc(c1)F,inactive
21,Cc1noc(C)c1NC(=O)Nc1ccc2c(c1)CC(=O)N([C@@H](C)CO)C[C@@H](C)[C@H](CN(C)Cc1ccc(C(=O)Nc3ccccc3N)cc1)O2,inactive
22,COc1ccc(NC(=O)Nc2ccc3c(c2)C(=O)N([C@H](C)CO)C[C@@H](C)[C@@H](CN(C)Cc2ccc(C(F)(F)F)cc2)OCCCC[C@H](C)O3)cc1,inactive

row,Compound,cytotoxicity call
1,COc1ccc(NC(=O)Nc2ccc3c(c2)C(=O)N([C@@H](C)CO)C[C@@H](C)[C@@H](CN(C)Cc2ccc(C(F)(F)F)cc2)OCCCC[C@@H](C)O3)cc1,inactive
2,COc1ccc(NC(=O)Nc2cccc3c2O[C@@H](CN(C)Cc2ccc(Oc4ccccc4)cc2)[C@@H](C)CN([C@@H](C)CO)C3=O)cc1,inactive
3,CCCN(C)C[C@@H]1OCCCC[C@@H](C)Oc2ccc(NC(=O)Nc3ccc(C(F)(F)F)cc3)cc2C(=O)N([C@H](C)CO)C[C@@H]1C,inactive
4,C[C@@H]1CN([C@@H](C)CO)C(=O)Cc2cc(NC(=O)Nc3ccc4c(c3)OCO4)ccc2O[C@H]1CN(C)Cc1ccc(-c2ccccc2)cc1,inactive
5,C[C@@H]1CN([C@@H](C)CO)C(=O)c2cc(NC(=O)Nc3ccc(F)cc3)ccc2O[C@@H]1CN(C)Cc1ccc(Cl)c(Cl)c1,active
6,CN1C(=O)c2cc(NC(=O)C3CCOCC3)ccc2OC[C@@H]2O[C@@H](CC(=O)NCc3ccccc3F)CC[C@H]21,inactive
7,COc1ccc(NC(=O)N(C)C[C@@H]2OCCCC[C@H](C)Oc3ccc(NC(=O)Nc4ccc(F)cc4)cc3C(=O)N([C@H](C)CO)C[C@@H]2C)cc1,inactive
8,COc1ccc(C#Cc2ccc([C@@H]3[C@@H](CO)N4CCCCN(S(=O)(=O)c5cn(C)cn5)C[C@H]34)cc2)cc1,active
9,Cc1ccc(S(=O)(=O)Nc2ccc3c(c2)C(=O)N([C@H](C)CO)C[C@H](C)[C@@H](CN(C)C(=O)Nc2ccc(F)cc2)OCCCC[C@H](C)O3)cc1,inactive
10,"COC1C(C(=O)O)OC(C)C(O)C1O.COC1OC(C(=O)O)C(O)C(O)C1O (centres undefined) [ALGINIC ACID [Mol Wt ~200,000; monomers shown] ]",inactive
11,COc1ccc(S(=O)(=O)Nc2ccc3c(c2)C(=O)N([C@@H](C)CO)C[C@@H](C)[C@@H](CN(C)Cc2ccc(C(=O)O)cc2)OCCCC[C@H](C)O3)cc1,inactive
12,COc1ccc(NC(=O)N(C)C[C@H]2OCCCC[C@@H](C)Oc3ccc(NC(=O)NC(C)C)cc3C(=O)N([C@H](C)CO)C[C@@H]2C)cc1,inactive
13,O=C1CN(S(=O)(=O)Cc2ccccc2)C[C@H]2[C@@H](c3ccc(C#Cc4ccc(F)cc4)cc3)[C@@H](CO)N12,inactive
14,Cc1cccc(S(=O)(=O)N2C[C@@H](O)COC[C@@H]3O[C@H](CC(=O)NCCCN4CCOCC4)CC[C@H]32)c1,inactive
15,Cc1ccc(S(=O)(=O)N(C)C[C@@H]2OCCCC[C@H](C)Oc3ccc(NS(=O)(=O)c4ccc(Cl)cc4)cc3C(=O)N([C@H](C)CO)C[C@@H]2C)cc1,inactive
16,C[C@@H]1CCCCO[C@@H](CN(C)C(=O)Nc2ccc3c(c2)OCO3)[C@@H](C)CN([C@@H](C)CO)C(=O)c2cc(NC(=O)NC3CCCCC3)ccc2O1,inactive
17,O=C(/C=C/c1cc2c(cc1Br)OCCO2)c1c(-c2ccccc2)c2cc(Cl)ccc2[nH]c1=O,active
18,C=CCOC(=O)[C@H]1[C@@H]2C(=O)O[C@@H](c3ccccc3)[C@@H](c3ccccc3)N2[C@@H](c2ccc(OCCOC(=O)[C@H]3C[C@H]4C(=O)N[C@@H](Cc5ccccc5)C(=O)N4[C@H]3c3cccc(OCCO)c3)cc2)[C@]12C(=O)Nc1ccccc12,inactive
19,Cc1noc(C)c1NC(=O)N(C)C[C@H]1Oc2ncc(C#CCN(C)C)cc2C(=O)N([C@H](C)CO)C[C@H]1C,inactive
20,C[C@@H]1CCCCO[C@@H](CN(C)Cc2ccc(C(=O)Nc3ccccc3N)cc2)[C@@H](C)CN([C@H](C)CO)C(=O)c2cc(NC(=O)Nc3ccc4c(c3)OCO4)ccc2O1,inactive
21,COC(=O)CCn1ccc(=O)[nH]c1=O,inactive
22,COc1ccc(S(=O)(=O)N2C[C@@H](O)COC[C@@H]3O[C@@H](CC(=O)NCCCN4CCOCC4)CC[C@H]32)cc1,inactive

row,Compound,cytotoxicity call
1,Cc1ccc(NC(=O)Nc2cc(C(F)(F)F)ccc2F)cc1Nc1ccc2c(c1)NC(=O)/C2=C\c1ccc[nH]1,active
2,COc1ccc2c3c([nH]c2c1)[C@H](CO)N(CC1CCCCC1)C[C@]13CCN(CC1)C(=O)NC1CCCC1,active
3,COCC(=O)N1C[C@@H](C)[C@H](OC)CN(C)C(=O)c2ccc(NC(=O)c3ccc(F)cc3)cc2OC[C@@H]1C,inactive
4,C[C@@H]1CN([C@H](C)CO)S(=O)(=O)c2ccc(-c3ccncc3)cc2O[C@@H]1CN(C)S(=O)(=O)c1ccccc1F,inactive
5,C[C@H](CO)N1C[C@H](C)[C@H](CN(C)Cc2ccc(Cl)c(Cl)c2)OCc2ccccc2-c2c(n(C)c3ccccc23)C1=O,inactive
6,CCS(=O)(=O)N1CC[C@@H]2CO[C@H](CN3CCN(C)CC3)[C@@H]2C1,inactive
7,COc1ccc(C(=O)CC(=O)c2ccc(C(C)(C)C)cc2)cc1,active
8,CN(C)C(=O)c1ccc(-c2cccc(-c3nc(C(=O)NC4CCCC4)cc4c3[C@H](CCO)N([S@@](=O)C(C)(C)C)C4)c2)cc1,inactive
9,C[C@H](CO)N1C[C@H](C)[C@@H](CN(C)CC2CCCCC2)OCCCC[C@H](C)Oc2ccc(NC(=O)Nc3ccc(C(F)(F)F)cc3)cc2C1=O,active
10,O=C(NO)c1cccc(C(=O)N/N=C/c2cc(I)cc(I)c2O)c1,inactive
11,CCC(=O)N(C)C[C@@H]1Oc2ncc(C#C[C@H](C)O)cc2C(=O)N([C@H](C)CO)C[C@H]1C,inactive
12,C[C@@H]1CN([C@H](C)CO)C(=O)c2cc(NC(=O)Nc3ccc(C(F)(F)F)cc3)ccc2O[C@H]1CN(C)Cc1ccc(Cl)c(Cl)c1,active
13,CO[C@H]1CN(C)C(=O)c2cc(NS(C)(=O)=O)ccc2OC[C@@H](C)N(C(=O)c2ccc3c(c2)OCO3)C[C@@H]1C,inactive
14,COc1cc2nc(N3CCN(C(=O)c4ccco4)CC3)nc(N)c2cc1OC.Cl,inactive
15,C=CCOC(=O)[C@@H]1[C@@H]2C=C[C@@]3(O2)[C@@H]1C(=O)N(CCCCCCO)[C@H]3C(=O)N(CC=C)Cc1ccccc1,active
16,COc1ccc(NC(=O)Nc2ccc3c(c2)C(=O)N([C@@H](C)CO)C[C@H](C)[C@H](CN(C)Cc2ccc(C(F)(F)F)cc2)OCCCC[C@@H](C)O3)cc1,inactive
17,Cc1ccc(S(=O)(=O)Nc2ccc3c(c2)C(=O)N([C@@H](C)CO)C[C@@H](C)[C@@H](CN(C)S(=O)(=O)c2ccc(C)cc2)OCCCC[C@H](C)O3)cc1,inactive
18,CCCCc1c(C)nc2ccc(Br)cc2c1SC(N)N,inactive
19,Cc1noc(C)c1NC(=O)Nc1ccc2c(c1)C(=O)N([C@H](C)CO)C[C@@H](C)[C@H](CN(C)CC1CC1)OCCCC[C@@H](C)O2,inactive
20,CCOC(=O)[C@H]1C/C=C/C[C@H](C(=O)OCC)C(=O)O[C@H]2[C@@H](OC)O[C@H](CO)[C@@H](OC(=O)Nc3cccc(F)c3)[C@@H]2OC1=O,active
